Assay outcomes: PubChem BioAssay, National Center for Advancing Translational Sciences (NCATS)
GLP-1R inv ag: qHTS of GLP-1 Receptor Inverse Agonists (Inhibition Mode) | HEK293 GLP-1R CRE-luciferase, luminescence, 24 h; GLP-1R form is constitutively active | Potency, µM (top dose mostly 38.3 µM), for inactives: top-dose activity change, negative = inhibition, most hits filed as inhibitors | actives 1.6% (n = 410,000); further: on the % scale 0 is the no-effect control and ±100 the full control effect; nearly all actives have a fitted effect of over 55% in size
Target sequence (P43220 whole entry, looked up): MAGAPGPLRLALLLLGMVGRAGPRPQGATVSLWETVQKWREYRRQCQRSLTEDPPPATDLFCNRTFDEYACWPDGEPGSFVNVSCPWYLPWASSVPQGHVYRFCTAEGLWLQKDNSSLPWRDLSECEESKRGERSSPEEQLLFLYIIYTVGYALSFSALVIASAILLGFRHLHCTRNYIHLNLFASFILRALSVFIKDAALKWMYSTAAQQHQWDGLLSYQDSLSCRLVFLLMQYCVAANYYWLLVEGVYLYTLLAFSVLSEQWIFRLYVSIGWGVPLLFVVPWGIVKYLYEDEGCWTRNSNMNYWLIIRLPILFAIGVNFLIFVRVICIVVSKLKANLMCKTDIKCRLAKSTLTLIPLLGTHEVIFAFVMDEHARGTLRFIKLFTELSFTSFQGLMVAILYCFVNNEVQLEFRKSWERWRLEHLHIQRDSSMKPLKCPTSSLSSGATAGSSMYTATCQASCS
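Seeding at 200 cells/uL, 12 h culture, 24 hr compound treatment, then luciferase reagent and a luminescence read; cells are HEK293 stably expressing a constitutively active GLP-1R plus cAMP-responsive luciferase.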
GLP1R cytotox: qHTS of GLP-1 Receptor Inverse Agonists: Cytotox Screen; Potency, µM (doses to about 38.3 µM), for inactives: top-dose activity change, negative = inhibition, usual class: inhibitors; AID 624418, 2012; HEK293 cAMP-luciferase reporter cells, luminescence, 24 h; actives 0.13% (n = 410,000);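 further: loss of luciferase light is scored as toxicity; on the % scale 0 is the no-effect control and ±100 the full control effect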
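Compound-treated cells are incubated 24 hr at 37 deg C under 5% CO2 after a 12 hour attachment period, then luciferase detection reagent is added and luminescence is measured following 12 min at room temperature; lowered signal indicates toxicity.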
GLP-1R agonist: qHTS of GLP-1 Receptor Agonists | Glucagon-like peptide 1 receptor (Homo sapiens), P43220 | HEK293 GLP-1R CRE-luciferase, luminescence, 4-6 h; cells express a hypersensitive GLP-1R form | AID 624172, 2012 | Potency, µM (top dose mostly 45.6 µM), for the others: at the top dose activation, most hits filed as activators | actives 0.007% (n = 380,000); further: % of control where 0% means no effect
Active calls of the source: *; i = inactive; ? = inconclusive; . = no result given. Only some compounds are listed: those with a hit (about 1.7% of all), similar ones and a draw of the others. The call rests on the fitted dose curve; in most records, active means well fitted curve in the direction sought with a large enough effect; inconclusive means small, poorly fitted or top-dose-only effect, or another doubt; inactive means no such curve, though single readings can be large; an effect the other way counts as inactive or inconclusive. Potency means the concentration at half of the fitted maximal effect.

SMILES | GLP-1R inv ag | GLP1R cytotox | GLP-1R agonist
CCOc1ccccc1C(=O)NC(C(=O)N(C)Cc1ccc2c(c1)OCO2)C(C)C (stereo not drawn) | ? | -11% | -1%
CC(C)c1ccc(NC(=O)C2CCCN2S(=O)(=O)c2ccc3nc(-c4ccccc4)[nH]c3c2)cc1 (stereo not drawn) | 8.9µM* | -13% | .
CCCCN(CC)CCCNC(=O)c1ccc2c(c1)N(CC)C(=O)c1ccccc1S2(=O)=O | ? | -4% | -7%
CC1(C(=O)Nc2cccc3c2CCCC3)CCN1C(=O)CCC1CCCC1 (stereo not drawn) | 11µM* | -2% | 23%
C=C(C1=CCN(S(=O)(=O)C(C)(C)C)[C@H]1CCO)c1ccccc1 | ? | -5% | 0%
C=CCc1cc(Cl)ccc1OCCOCCN(C)C | 7.1µM* | 1% | -2%
CCOc1ccccc1OCCN1CCC(Cc2ccccc2)CC1 | ? | ? | 10%
CC(C)OCCCNC(=O)Nc1cccc2ccccc12 | -27% | -1% | -5%
Cc1c(C)n(Cc2ccc(Cl)cc2)c2ccc(C(=O)NCCN3CCOCC3)cc12 | 3.5µM* | -8% | 7%
Cc1ccccc1OCCN1CCC(Cc2ccccc2)CC1 | 8.9µM* | -19% | 4%
Cc1ccc(S(=O)(=O)Nc2cccc(C(=O)NCC3(N4CCCCC4)CCCCC3)c2)cc1F | 11µM* | -27% | 14%
CC(C)CCn1c(=O)c2sccc2n2c(CCCC(=O)NC(C)C)nnc12 | 2% | 13% | .
COc1cccc(OCC(O)CN2CCN(c3ccc(Cl)cc3)CC2)c1 (stereo not drawn) | 10µM* | 1% | -1%
C/C(=N\NC(=O)C1CC1)c1ccc(Cl)c(Cl)c1 | 1% | 12% | 19%
CC(C)(C)OC(=O)N(CCc1ccccc1)Cc1cccc(OCc2cccc(NC(=O)C3CC3)c2)c1 | ? | -7% | -2%
CCOC(=O)C1CCN(C(=O)CCn2c(=O)oc3ccccc32)CC1 | 4% | 3% | -1%
CC(=O)Nc1ccc(Oc2ccc(S(=O)(=O)N3CCCC3)cn2)cc1 | 5% | 13% | -3%
Cc1c(C(=O)Oc2ccc(Cl)cc2)n(C)oc1=O | 21% | -14% | 6%
CCOC(=O)C1CCCN(C(=O)c2ccc(C(=O)c3ccccc3)cc2)C1 (stereo not drawn) | ? | -4% | 5%
Cc1ccc(C)c(S(=O)(=O)/N=C(/Nc2ccccc2)c2ccccc2)c1 | 10µM* | -2% | 12%
O=C1CC2(CCCC2)C(=O)N1c1ccc(S(=O)(=O)NCC2CC2)cc1Cl | -21% | 5% | 7%
COc1ccccc1N1CCN(/N=C/c2ccc([N+](=O)[O-])cc2)CC1 | 5% | 8% | 4%
CCOc1ccccc1NC(=O)CN(CCc1ccccc1)S(=O)(=O)c1ccc(C)cc1 | 10µM* | 0% | .
COc1ccc(NC(=O)C2CCCN(S(=O)(=O)c3cccs3)C2)cc1OC (stereo not drawn) | -6% | -5% | 3%
Cc1cccc(NC(=O)COc2cccc3c2CCNC3=O)c1 | 13% | -10% | 7%
SMILES | GLP-1R inv ag | GLP1R cytotox | GLP-1R agonist
COc1ccc([C@@H]2CC=C(C(=O)O)[C@H](c3ccc(Cl)cc3)N2S(=O)(=O)c2ccccc2C)cc1 | ? | -24% | -3%
CC1=Nc2cc(C(=O)NCCCN3CCOCC3)ccc2Sc2c(C)ccc(C)c21 | 8.9µM* | -18% | 10%
Cn1c2ccccc2c(=O)c2ccc(C#CC3(N)CCCCC3)cc21 | -3% | 12% | -3%
COc1ccc(C(c2nnnn2C2CCCC2)N2CCC(C)CC2)c(OC)c1 (stereo not drawn) | 10µM* | -7% | 6%
CC1(C)CC2CC(C)(CN2/C=N/c2sc3c(c2C#N)CC(C)(C)NC3(C)C)C1 (stereo not drawn) | 1.1µM* | ? | 17%
CC(C)(C)n1nnnc1C(c1cccnc1)N(Cc1ccccc1)Cc1ccco1 (stereo not drawn) | 108% | 63% | 0%
COc1ccc(-c2csc(NC(=O)c3ccccc3NS(=O)(=O)c3ccc(C)cc3)n2)cc1 | 4.5µM* | 5% | -30%
CC(C)(C)N1C(=O)[C@H]2[C@@H](c3ccc(Br)cc3)N3C(=O)N(c4cccc(F)c4)C(=O)[C@@]3(Cc3ccccc3)[C@H]2C1=O | ? | 11% | 0%
COc1ccc(S(=O)(=O)NCC(c2ccco2)N2CCc3ccccc32)cc1 (stereo not drawn) | 6.3µM* | -7% | -1%
CCN(CC)c1ccc(/C=N/N=C(c2ccccc2)c2ccccc2)c(O)c1 | ? | -4% | -33%
CCc1ccc(NC(=O)CC2C(=O)N(c3cccc(OC)c3)C(=O)N2C2CCCC2)cc1 (stereo not drawn) | ? | -15% | .
Cc1ccsc1/C=N/NC(=O)c1nnn(-c2nonc2N)c1CN(C)c1ccccc1 | 11µM* | 1% | 1%
CC(C)(C)c1csc(NC(=O)c2ccc(Br)o2)n1 | 10µM* | 0% | 1%
C=CC[C@@H](CC(=O)N(CCO)Cc1ccccc1)C(=O)N[C@H](COC(=O)[C@@H](CC=C)Cc1ccc(F)cc1)C(C)(C)C | ? | ? | 1%
CCCCCc1ccc(OCCOCCn2c[n+](C)c3ccccc32)c(CCCCC)c1 | ? | ? | 4%
COc1ccccc1OCC(=O)N(Cc1ccc(N(C)C)cc1)CC1CCCO1 (stereo not drawn) | -10% | -10% | .
CCc1ccc(C(=O)c2cn(CC(=O)Nc3ccc(OC)cc3OC)c3ccc(CC)cc3c2=O)cc1 | -15% | 2% | .
O=C(NOCc1ccccc1)c1ccc(Cl)cc1 | ? | -13% | -1%
CCCCCNC(=O)C(c1ccccc1)n1c(=O)c(-c2cc3ccccc3[nH]2)nc2ccccc21 (stereo not drawn) | ? | i | .
COc1ccc(/C=C2\SC(=N)N(c3nccs3)C2=O)cc1OC | 10µM* | -29% | 33%
COc1cc(C(=O)NCC(C)(C)CNC(=O)c2cc(OC)c(OC)c(OC)c2)cc(OC)c1OC | 36% | 13% | 11%
Cc1ccc(-n2nc(C(=O)N3CCCCC3C)c(=O)n(C)c2=O)cc1 (stereo not drawn) | -14% | -9% | .
COc1ccc(CNc2nc(-c3ccco3)nn2C(=O)CC(C)C)cc1 | -6% | 2% | .
CC1CCCCN1c1nnc(NC(=O)Nc2ccccc2F)s1 (stereo not drawn) | -9% | 9% | .
CCN1CCN(c2cc(C(C)C)nc3c(-c4ccccc4)c(C)nn23)CC1 | 4µM* | ? | 20%
SMILES | GLP-1R inv ag | GLP1R cytotox | GLP-1R agonist
CCOC(=O)c1ccc(NC(=S)Nc2ccc(Cl)cn2)cc1 | -8% | -1% | -6%
Cc1ccc(NC(=O)CN(c2ccc(C)cc2)S(=O)(=O)c2cccc3nonc23)cc1 | ? | 6% | -4%
CCC1=Nc2cc(C(=O)NCc3ccco3)ccc2Sc2ccc(Cl)cc21 | ? | -35% | 0%
C=C(C(=O)c1ccccc1)C(NC(C)(C)C)c1ccccc1 (stereo not drawn) | 5µM* | 5µM* | -23%
Cc1cc(C(F)F)n2nc(C(=O)Nc3cc(Cl)ccc3C)nc2n1 | 11% | 1% | 1%
Cc1ccccc1N1C(=O)c2cc(N)ccc2N/C1=C\F | . | . | 18%
